{"source": "PubChem BioAssay AID488890", "about": "(Southern Research Specialized Biocontainment Screening …, 2010)", "note": "The whole screen tested about 320,000 compounds, of which about 1,300 (0.41%) were called active. Not shown: some 3% with an inconclusive outcome. No rule for the calls is given here. The list is a sample of the results. Measured potencies and affinities stand elsewhere."}
{"experiment": "growth inhibition of non-replicating M. tuberculosis (AID 488890);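 also: plate controls were DMSO cells for no effect and high antibiotic wells for full effect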", "conditions": "Mycobacterium tuberculosis non-replicating, at 25 µM, stronger effect = higher value", "units": {"inhibition": "%"}}
{"smiles": "Cn1nc(C(=O)NNC(=O)c2cccc(Cl)c2)ccc1=O", "inhibition": 1.12}
{"smiles": "O=S(=O)(NC1=NCCCCC1)c1cc(F)ccc1F", "inhibition": -1.39}
{"smiles": "CC1(C)Oc2ccc(C(=O)N/N=C/c3ccc(O)cc3)cc2NC1=O", "inhibition": 4.72}
{"smiles": "CC(Sc1n[nH]c(N)n1)C(=O)Nc1cccc2ccccc12", "note": "(stereo not given)", "inhibition": 11}
{"smiles": "Cc1nn(-c2ccccc2)c(C)c1/C=N/NC(=O)c1cc(-c2cccs2)[nH]n1", "inhibition": 47.5}
{"smiles": "O=C(Nc1cccc(Br)c1)c1ccc2nc(N3C(=O)CCC3=O)sc2c1", "inhibition": 3.99}
{"smiles": "Nc1c(C(=O)c2ccccc2)sc(Nc2ccccc2)c1S(=O)(=O)c1ccccc1", "inhibition": 12.2}
{"smiles": "COCCCC1CCN(C(=O)C2CCC(=O)N(C3CCCC3)C2)CC1", "note": "(stereo not given)", "inhibition": -6.84}
{"smiles": "CCNc1nc(=S)nc(NC(C)C)[nH]1", "inhibition": -23}
{"smiles": "CC(=O)Nc1ccc(C(=O)OCc2ccc(F)cc2Cl)cc1", "inhibition": 50}
{"smiles": "COc1ccc(NC(=O)/C(C#N)=C/c2c(C)nn(-c3ccc(F)cc3)c2Cl)cc1OC", "inhibition": 9.54}
{"smiles": "CCN(CC)S(=O)(=O)c1ccc(N2CC(C(=O)NCCc3ccc(Cl)cc3)CC2=O)cc1", "note": "(stereo not given)", "inhibition": 28.6}
{"smiles": "O=C(N/N=C/c1ccc(F)cc1)c1c(O)c2ccccc2[nH]c1=O", "inhibition": 25.9}
{"smiles": "O=C(N/N=C/c1ccccc1)c1c(O)c2ccccc2[nH]c1=O", "inhibition": 58.7}
{"smiles": "Cc1ccc(NC(=S)N(CCCN2CCOCC2)Cc2cccnc2)cc1C", "inhibition": -0.2}
{"smiles": "CSCCC(NC(=O)OCc1ccccc1)C(=O)O", "note": "(stereo not given)", "inhibition": -8.32}
{"smiles": "Cc1ccc(SCC(=O)c2cc(C)c(O)c(C)c2)cc1", "inhibition": 0.12}
{"smiles": "Nc1ccc(O)c2c(=O)cc(-c3ccccc3Cl)oc12", "inhibition": -0.68}
{"smiles": "O=c1cc(-c2ccccc2Cl)oc2cccc(O)c12", "inhibition": -8.34}
{"smiles": "Nc1ccc2oc(-c3ccccc3Cl)cc(=O)c2c1O", "inhibition": -0.76}
{"smiles": "O=c1cc(-c2ccccc2Cl)oc2c(Br)ccc(O)c12", "inhibition": -2.73}
{"smiles": "COc1ccc(-c2[nH]nc3c2C(c2ccc(OC(=O)N4CCOCC4)cc2)C(C#N)=C(N)O3)cc1", "note": "(stereo not given)", "inhibition": 13.2}
{"smiles": "CCc1cccc(C)c1NC(=O)CN(C)Cc1ccccc1F", "inhibition": 23.6}
{"smiles": "C[C@H](CO)N1C[C@H](C)[C@@H](CN(C)C(=O)Nc2ccc(C(F)(F)F)cc2)Oc2c(NC(=O)Nc3ccccc3)cccc2C1=O", "inhibition": 32.4}
{"smiles": "Cc1ccc(OCCCCN2CCC(C)CC2)c(Br)c1", "inhibition": 49.3}
{"smiles": "CC1CCN(CCCOc2ccc(Br)cc2Cl)CC1", "inhibition": 33.5}
{"smiles": "Cc1ccc(C)c(NC(=S)NCCc2c[nH]c3ccccc23)c1", "inhibition": 67}
{"smiles": "Clc1ccc2nc(CSc3ncn[nH]3)cn2c1", "inhibition": -31.7}
{"smiles": "O=[N+]([O-])c1ccc2nc(SCc3cn4cccnc4n3)[nH]c2c1", "inhibition": -20.2}
{"smiles": "NC(=O)CSc1nc2ccc([N+](=O)[O-])cc2[nH]1", "inhibition": 3.31}
{"smiles": "c1ccc2[nH]c(SCc3cn4ccccc4n3)nc2c1", "inhibition": -0.59}
{"smiles": "CCC(CO)NCc1sccc1C", "note": "(stereo not given)", "inhibition": -5.31}
{"smiles": "Cc1cccc(C(=O)NC(=S)Nc2ccc(S(=O)(=O)N3CCN(C)CC3)cc2)c1", "inhibition": 52.2}
{"smiles": "Cc1cc(C(=O)N/N=C/c2cc(Cl)cc([N+](=O)[O-])c2O)c2ccccc2n1", "inhibition": 54.6}
{"smiles": "O=[N+]([O-])c1cc(/C=N\\Nc2ccccn2)ccc1Cl", "inhibition": -14.6}
{"smiles": "COc1cc(/C=N/Nc2nc3ccccc3s2)cc([N+](=O)[O-])c1O", "inhibition": 22}
{"smiles": "Cc1c(O)ccc(/C=N/Nc2ncccc2[N+](=O)[O-])c1O", "inhibition": -1.95}
{"smiles": "O=C(N/N=C/c1cc(Cl)cc([N+](=O)[O-])c1O)c1cc(-c2ccccn2)nc2ccccc12", "inhibition": 4.78}
{"smiles": "COc1cccc(/C=N/Nc2ncccc2[N+](=O)[O-])c1OC", "inhibition": 1.4}
{"smiles": "CN(C(=O)COC(=O)c1ccccc1SCC(=O)N1CCCC1)C1CCS(=O)(=O)C1", "note": "(stereo not given)", "inhibition": -9.96}
{"smiles": "Cc1ccccc1CCNC(=O)C1CC(O)CN1C(=O)Nc1ccccc1", "note": "(stereo not given)", "inhibition": -7.09}
{"smiles": "O=S(=O)(NCc1ccccc1F)c1cccc(S(=O)(=O)N2CCOCC2)c1", "inhibition": -6.99}
{"smiles": "O=C(NC(=S)Nc1ccc(Cl)cn1)c1cc([N+](=O)[O-])ccc1N1CCOCC1", "inhibition": 5.35}
{"smiles": "Cc1ccc(S(=O)(=O)N2CCN(C(=O)c3ccccc3)CC2)cc1", "inhibition": 9.38}
{"smiles": "COc1ccc(CCNC(=O)C(=O)c2c(C)[nH]c3ccccc23)cc1", "inhibition": 12}
{"smiles": "NC(=O)NCCC1=CCCCC1", "inhibition": -8.64}
{"smiles": "O=C(NCCC1=CCCCC1)c1ccc(Cl)cc1", "inhibition": 76.5}
{"smiles": "COc1ccc(C(=O)NCCC2=CCCCC2)cc1", "inhibition": 71.4}
{"smiles": "O=C(NCCc1ccccc1)c1ccc(Br)o1", "inhibition": 73.4}
{"smiles": "CCN(CC)C(=O)c1cccc(NC(=O)c2cc(-c3ccccn3)nc3ccccc23)c1", "inhibition": 57}
{"smiles": "Cc1nnc2sc(SCC(=O)Nc3ccc(Br)cc3)nn2c1=O", "inhibition": -4.78}
{"smiles": "CCOc1ccccc1C(=O)NC1CC2CCCC(C1)N2C1CC1", "note": "(stereo not given)", "inhibition": 0.26}
{"smiles": "CCOc1ccc(S(=O)(=O)N2CCOCC2)cc1NC(=O)CN1C(=O)NC(C)(c2ccccc2)C1=O", "note": "(stereo not given)", "inhibition": 6.19}
{"smiles": "Nc1ncnc(Sc2ccccc2)c1[N+](=O)[O-]", "inhibition": 67.8}
{"smiles": "Cc1nc(Sc2ccccc2)c(C#N)c(C)c1[N+](=O)[O-]", "inhibition": 16.8}
{"smiles": "C#CCN(CC=C)C(=O)c1ccc(OC2CCN(S(=O)(=O)N(C)C)CC2)cc1", "inhibition": -9.64}
{"smiles": "O=C(Nc1ccccn1)C1COc2ccccc2O1", "note": "(stereo not given)", "inhibition": 77}
{"smiles": "Cc1cccc(NC(=O)C2COc3ccccc3O2)n1", "note": "(stereo not given)", "inhibition": 75.7}
{"smiles": "O=C(C1COc2ccccc2O1)N1CCCC1", "note": "(stereo not given)", "inhibition": 70.2}
{"smiles": "O=C(COC(=O)C1COc2ccccc2O1)Nc1cccc(Cl)c1", "note": "(stereo not given)", "inhibition": 6.42}
{"smiles": "O=C(CCC1COc2ccccc2O1)Nc1ccc(Cl)cn1", "note": "(stereo not given)", "inhibition": 79.7}
{"smiles": "CC1CCCN(C(=O)C2COc3ccccc3O2)C1", "note": "(stereo not given)", "inhibition": 57.7}
{"smiles": "O=C(Nc1ccncc1)C1COc2ccccc2O1", "note": "(stereo not given)", "inhibition": 29.1}
{"smiles": "Cc1ccnc(NC(=O)C2COc3ccccc3O2)c1", "note": "(stereo not given)", "inhibition": 2.12}
{"smiles": "CCOC(=O)CNC(=O)CN1CCC(c2nc3ccccc3[nH]2)CC1", "inhibition": -5.38}
{"smiles": "COc1ccc(N/C=C/C(=O)c2ccc(Oc3ncccn3)cc2)cc1", "inhibition": -0.22}
{"smiles": "C/C(CC(=O)NC1CCCCC1)=N\\NC(=O)Cc1ccc(-c2ccccc2)cc1", "inhibition": 9.13}
{"smiles": "O=C(C1=C[C@@H](c2ccccc2)C[C@@H](OCc2ccc(CO)cc2)O1)N1CCN(Cc2ccc3c(c2)OCO3)CC1", "inhibition": 38.2}
{"smiles": "O=C(CNC(=O)Cc1ccccc1)NCC(=O)OCc1ccc(C(=O)c2ccccc2)cc1", "inhibition": 4.67}
{"smiles": "COc1ccc(-n2nc(C(=O)NCC(=O)NCc3cccc(F)c3)c3ccccc3c2=O)cc1Cl", "inhibition": -7.9}
{"smiles": "O=S(=O)(c1ccc2nc(COc3ccccc3)[nH]c2c1)N1CCOCC1", "inhibition": -3.8}
{"smiles": "CC(C)(C)C(=O)CN1C2=NCCCN2c2ccccc21", "inhibition": 12.1}
{"smiles": "CCOc1ccc(N(CC(=O)NCc2ccccc2)S(=O)(=O)c2ccc(C)cc2)cc1", "inhibition": 0.73}
{"smiles": "CC1CCCC(NC(=O)C2COc3ccccc3O2)C1C", "note": "(stereo not given)", "inhibition": 17.1}
{"smiles": "COC(=O)c1ccccc1NC(=O)C1COc2ccccc2O1", "note": "(stereo not given)", "inhibition": 59.7}
{"smiles": "CCN(CC1COc2ccccc2O1)C(=S)NC1CC2CCC1C2", "note": "(stereo not given)", "inhibition": 0.66}
{"smiles": "COC(=O)c1ccc(C)c(NC(=O)C2COc3ccccc3O2)c1", "note": "(stereo not given)", "inhibition": 57.8}
{"smiles": "Cc1[nH]c2ccccc2c1C(=O)C(C)OC(=O)c1ccccc1NCCO", "note": "(stereo not given)", "inhibition": 17.8}
{"smiles": "CCCCN(Cc1ccco1)S(=O)(=O)c1csc(C(N)=O)c1", "inhibition": 38.5}
{"smiles": "CSc1ccccc1C(=O)N(C)C(c1ccccc1)c1ccccc1", "inhibition": 13.8}
{"smiles": "CCNc1nc(NC(C)C)nc(SCCOc2ccc(C)cc2)n1", "inhibition": 6.84}
{"smiles": "Cc1ccc(OCCCn2ccnc2)cc1C", "inhibition": 70.8}
{"smiles": "Clc1ccc(SCCn2ccnc2)cc1", "inhibition": 71.2}
{"smiles": "Cc1cc(C)cc(OCCCn2ccnc2)c1", "inhibition": 76}
{"smiles": "C=CCc1cc(Cl)ccc1OCCn1ccnc1", "inhibition": 31.9}
{"smiles": "Cc1cc(OCCCn2ccnc2)cc(C)c1Cl", "inhibition": -6.72}
{"smiles": "Cc1cc(OCCCn2ccnc2)ccc1[N+](=O)[O-]", "inhibition": 39.3}
{"smiles": "Clc1ccc(SCCCCn2cncn2)cc1", "inhibition": 26.1}
{"smiles": "C=CCc1cc(C)ccc1OCCCn1ccnc1", "inhibition": 26.9}
{"smiles": "CS(=O)(=O)N1CCC(C(=O)NCCN2CCN(Cc3ccccc3)CC2)CC1", "inhibition": -1.43}
{"smiles": "Cc1ccc(-c2csc(N3CCC[C@@H]3C(=O)NCCn3c(C(F)(F)F)nc4ccccc43)n2)cc1", "inhibition": 42.9}
{"smiles": "C[C@@H](NC(=O)c1nc[nH]c1C(=O)N[C@H](C)c1ccccc1)c1ccccc1", "inhibition": 66}
{"smiles": "O=C(O)c1ccc2c(=O)n3cc(C(=O)c4ccccc4O)cc(Cl)c3nc2c1", "inhibition": -0.88}
{"smiles": "Fc1ccc2c(c1)C(c1ccncc1)=NNC(c1ccc(Br)cc1)=N2", "inhibition": 21.1}
{"smiles": "O=C(N/N=C/c1ccc2cccnc2c1)c1ccco1", "inhibition": 14.9}
{"smiles": "COc1ccc(CCNS(=O)(=O)c2c(N)n(C)c(=O)n(C)c2=O)cc1OC", "inhibition": 3.12}
{"smiles": "CCOc1ccc(C(=O)Nc2cc(S(=O)(=O)Nc3ccccc3Cl)ccc2N2CCOCC2)cc1", "inhibition": 4.51}
{"smiles": "CS(=O)(=O)N(CC(=O)NCC1CCCO1)c1cc(Cl)cc(Cl)c1", "note": "(stereo not given)", "inhibition": -12.1}
{"smiles": "Cc1ccc(OCCCn2ccnc2)c(Br)c1", "inhibition": 27.2}
{"smiles": "Clc1cc(Br)ccc1OCCn1ccnc1", "inhibition": 40}
{"smiles": "Clc1ccccc1OCCCn1ccnc1", "inhibition": -0.75}
{"smiles": "Clc1ccc(OCCn2ccnc2)c2ccccc12", "inhibition": 17.9}
{"smiles": "O=C(CCNC(=O)C1CCN(S(=O)(=O)c2ccccc2)CC1)NCCc1ccc(Cl)cc1", "inhibition": 1.82}
{"smiles": "CN1CCN(C(=O)C2CCCN(S(=O)(=O)c3ccc(Br)cc3)C2)CC1", "note": "(stereo not given)", "inhibition": 8.61}
{"smiles": "COc1ccc(CCn2c(N3CCN(Cc4ccccc4)CC3)nc3c2c(=O)[nH]c(=O)n3C)cc1", "inhibition": 15.1}
{"smiles": "CC1(c2nnc(-c3ccc(Cl)cc3)o2)CC(c2cccc(Cl)c2)=NO1", "note": "(stereo not given)", "inhibition": 79.6}
{"smiles": "CC1(c2nnc(-c3ccccc3)o2)CC(c2ccccc2)=NO1", "note": "(stereo not given)", "inhibition": 79.5}
{"smiles": "CC1(c2nnc(-c3ccc(Cl)cc3)o2)CC(c2ccc(Cl)cc2)=NO1", "note": "(stereo not given)", "inhibition": 36.6}
{"smiles": "CC1(c2nnc(-c3cccc(Cl)c3)o2)CC(c2ccc(F)cc2)=NO1", "note": "(stereo not given)", "inhibition": 70.9}
{"smiles": "Cc1ccc(OCCn2ccnc2)c(C)c1", "inhibition": 6.35}
{"smiles": "CCOc1cc(/C=C2\\CCn3c2nc2cc(Cl)ccc2c3=O)ccc1O", "inhibition": 9}
{"smiles": "CN(c1ccccc1)S(=O)(=O)c1cc(Cl)ccc1Cl", "inhibition": 28.7}
{"smiles": "CCOc1cc(NC(=O)c2ccccc2OC)c(OCC)cc1NC(=O)c1ccccc1", "inhibition": 8.11}
{"smiles": "C/C(=N\\NC(=O)c1ccc2c(c1)OCO2)c1ccc2c(c1)OCO2", "inhibition": 41.2}
{"smiles": "C/C(=N\\NC(=O)c1ccccc1)c1ccc2c(c1)OCO2", "inhibition": 35.4}
